Test [1] in a line: qHTS assay for measurement of the activity of small molecule inhibitors on Zika virus induced Caspase-3 activity in human iPSC derived neural progenitor cells (hNPCs) (AID 1224857). Further: nearly all actives have a fitted effect of over 65% in size. An outline of the steps: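 After overnight (16–20 h) culture at 350 cells/well, hNPCs get compound, then ZIKV 2 FFU/cell one hour later. Six hours on, Caspase-Glo 3/7 is added and luminescence measured.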
Background: In qHTS, concentration-response curves come from the screen itself.

Test [2] can be described thus: qHTS assay for measurement of the activity of small molecule inhibitors on Zika virus induced Caspase-3 activity in human astrocytoma cells (AID 1224859). An outline of the steps:
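Inhibition of Zika-induced caspase-3/7 activity: SNB-19 cells, 1 h compound pretreatment, ZIKV 2 FFU/cell for 6 h at 37 C, Caspase-Glo luminescence read-out.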

A short description of test [3]: qHTS Screen of the MIPE 4.0 Collection Against Ewings Sarcoma (RDES) (AID 1259252). Further: nearly all actives have a fitted effect of over 35% in size. Further: potency means the concentration at half of the fitted maximal effect. An outline of the steps:
(§1)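 Measured: ATP luminescence (CellTiter-Glo) 10 min after reagent addition, following 48 h drug treatment. Relative luciferase units converted to percent activity, with no-cell wells as full and DMSO wells as zero inhibition.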

Test [4] can be described thus: qHTS Screen of the MIPE 4.0 Collection Against Ewings Sarcoma (TC71) (AID 1259253). Further: nearly all actives have a fitted effect of over 40% in size. Further: potency means the concentration at half of the fitted maximal effect. The method, boiled down: as §1
Test [5] in a line: qHTS Screen of the MIPE 4.0 Collection Against Ewings Sarcoma (EW8) (AID 1259255). Further: nearly all actives have a fitted effect of over 35% in size. Further: potency means the concentration at half of the fitted maximal effect. An outline of the steps:
as §1

The nature of test [6]: qHTS Screen of the MIPE 4.0 Collection Against Ewings Sarcoma (TC32) (AID 1259256). Further: nearly all actives have a fitted effect of over 45% in size. Further: potency means the concentration at half of the fitted maximal effect. The method, boiled down:
as §1

Test [7] in a line: Identifying Small Molecule Inhibitors of Pancreatic Cancer Stem Cells (A2780, Spheroid) (AID 1259357).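 Further: compound exposure lasted 48 h before the ATP luminescence read.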 Further: potency means the concentration at half of the fitted maximal effect. The following applies: Potency: A2780 spheroid viability. An outline of the steps: (§2)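 Monolayer and spheroid cultures are compared. Spheroids form over 14 days in stem cell medium on hydrogel-coated low-attachment plates, then are exposed to compound for 48 h before CellTiter-Glo luminescence.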

Test [8] is described as follows: Identifying Small Molecule Inhibitors of Pancreatic Cancer Stem Cells (SN12C, Adherent) (AID 1259358).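 Further: cell survival measured after 48 h of compound exposure.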 Further: potency means the concentration at half of the fitted maximal effect. An outline of the steps: (§3)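 After a 4 h attachment period, compounds were pinned into wells and cultures held 48 h under standard incubator conditions. Viability was then measured as CellTiter-Glo luminescence following 10 min at room temperature.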
A short description of test [9]: Identifying Small Molecule Inhibitors of Pancreatic Cancer Stem Cells (Panc1, Spheroid) (AID 1259359).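 Further: potency means the concentration at half of the fitted maximal effect; compound exposure lasted 48 h before reading.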 The method, boiled down:
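Adherent (2D) versus sphere (3D) formats; spheres generated 14 d in SCM beforehand. Compound transferred by pin tool after 4 h, 48 h incubation, CellTiter-Glo endpoint.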

Test [10] can be described thus: Identifying Small Molecule Inhibitors of Pancreatic Cancer Stem Cells (SN12C, Spheroid) (AID 1259360). Further: potency means the concentration at half of the fitted maximal effect. The following applies: Potency: SN12C spheroid viability. An outline of the steps: as §2
Test [11] is described as follows: Identifying Small Molecule Inhibitors of Pancreatic Cancer Stem Cells (A278, Adherent) (AID 1259361).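 Further: viability read after 48 h compound exposure; nearly all actives have a fitted effect of over 35% in size.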 An outline of the steps: as §3
A short description of test [12]: Identifying Small Molecule Inhibitors of Pancreatic Cancer Stem Cells (Panc1, Adherent) (AID 1259362). Further: potency means the concentration at half of the fitted maximal effect. Conditions: Potency: viability. The method, boiled down:
as §3

Test [13] in a line: P-glycoprotein substrates identified in KB-8-5-11 adenocarcinoma cell line, qHTS therapeutic library screen (AID 1346987). Further: nearly all actives have a fitted effect of over 65% in size. Further: potency means the concentration at half of the fitted maximal effect. The method, boiled down:
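Steps: plate 500 KB-8-5-11 cells/well in DMEM + 10% FCS (colchicine removed); pin compounds in dose-response; incubate 72 h, 37 degree C, 5% CO2; add CellTiter-Glo, 5 min; read luminescence.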

Test [14] is described as follows: NS1 protein of Zika virus - qHTS assay to identify small molecule inhibitors in human HEK 293 cells (AID 1347053). Further: nearly all actives have a fitted effect of over 55% in size. Further: potency means the concentration at half of the fitted maximal effect. An outline of the steps: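 HEK 293; 20 h pre-culture, 37 C/5% CO2; cpd 1 h pre-infection; ZIKV MR766, MOI = 0.5, 24 h, 37 C; TR-FRET NS1 readout (two anti-NS1 Abs); norm. to no-virus vs infected.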
The nature of test [15]: qHTS assay to identify small molecule inhibitors of chordoma cells - UCH-1 (AID 1259355). Further: nearly all actives have a fitted effect of over 55% in size. The method, boiled down: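 Luminescent ATP read-out (CellTiter-Glo, 30min at room temperature) measured viability of UCH-1 cells exposed for 48hr to test drugs at 15 concentrations, co-dosed with a five-agent combination of auranofin, camptothecin, doxorubicin, rubitecan and topotecan.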

Test [16] in a line: qHTS assay to identify small molecule inhibitors of chordoma cells - UCH-2 (AID 1259356). Further: series mostly up to about 46 µM.
Test [17] can be described thus: P-glycoprotein substrates identified in KB-3-1 adenocarcinoma cell line, qHTS therapeutic library screen (AID 1346986). Further: nearly all actives have a fitted effect of over 60% in size. The method, boiled down:
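Resistance attributable to P-gp was assessed by comparing AC50 in KB-8-5-11 with parental KB-3-1 and by tariquidar reversal. Cells were exposed 72 h and viability read by CellTiter-Glo.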

These results are taken from PubChem BioAssay (NCATS).

Each structure is given as a SMILES string. “And” between values parts separate entries of the source, which are not always exact repeats. Equal entries are not always repeated. Records with an inconclusive call do not appear. The source made the active and inactive calls. The call rests on the fitted dose curve; in most records, active means well fitted curve in the direction sought with a large enough effect; inconclusive means small, poorly fitted or top-dose-only effect, or another doubt; inactive means no such curve, though single readings can be large; an effect the other way counts as inactive or inconclusive.

Regarding `COC(=O)[C@]12CCC(C)(C)C[C@@H]1[C@@H]1C(=O)C=C3[C@@]4(C)C=C(C#N)C(=O)C(C)(C)[C@@H]4CC[C@@]3(C)[C@]1(C)CC2`, the Potency result in test [1] and in test [2] was “inactive” throughout. Further, the Potency in [3] was 372 nM (active); in test [4] it was 264 nM (active); in [5], 296 nM (active); in [6] it was 118 nM (active); in test [7] it was 1320 nM (active); in test [8] it was 2640 nM (active). The Potency in [9] is 1180 nM (active); in [10], 2350 nM (active); in test [12], 2960 nM (active); in test [13] it was 0.743 µM (active); in test [14], 1320 nM (active). In addition, the IC50 (viability decrease) in [11] is 1050 nM (active).

On to `NC1(Cc2ccc(Cl)cc2)CCN(c2ncnc3[nH]ccc23)CC1`, for which the Potency result in test [1] and in [2] was “inactive” throughout. Besides, the Potency in test [3] is 16600 nM (active); in test [4], 18700 nM (active); in test [5], 16600 nM (active).

Turning to `CC=CC1=C(C(=O)O)N2C(=O)[C@H](NC(=O)[C@H](N)c3ccc(O)cc3)[C@@H]2SC1`, the Potency result in test [1], in test [2], in [3], in test [4], in test [5] and in [6] was “inactive” throughout. The Potency entry in test [15], in [13] and in [14] was “inactive” in each case. Moreover, the compound was called inactive in test [16].

`CN1CC[C@@H](c2c(O)cc(O)c3c(=O)cc(-c4ccccc4Cl)oc23)[C@@H](O)C1`: the Potency result in test [1] and in test [2] was “inactive” each time. Also, the Potency was 148 nM (active) in [3]; 74.3 nM (active) in [4]; 118 nM (active) in test [5]; 148 nM (active) in test [6]; 74.3 nM (active) in [7]; 187 nM (active) in test [8]. Besides, the Potency in [9] was 132 nM (active); in [10], 118 nM (active); in test [12], 132 nM (active); in test [13], 0.209 µM (active); in test [14], 833 nM (active). Further, the IC50 (viability decrease) in test [11] is 37.2 nM (active).

On to `CC[C@@H]1C(=O)N(C)c2cnc(Nc3ccc(C(=O)NC4CCC(N5CCN(CC6CC6)CC5)CC4)cc3OC)nc2N1C(C)C` (stereo partly drawn), for which the Potency entry in test [1], in test [2] and in [7] was “inactive” each time. Also, the Potency in [3] is 105 nM (active); in [4], 118 nM (active); in test [5], 74.3 nM (active); in [6], 66.2 nM (active); in [8] it was 1320 nM (active); in [9], 9.3 nM (active). Besides, the Potency in test [12] was 10.5 nM (active); in test [13], 372 nM (active) and 326 nM (active) and 231 nM (active); in test [14], 105 nM (active). Moreover, the IC50 (viability decrease) in test [11] was 20.9 nM (active).

In the case of `CC1(C)O[C@@H]2C[C@@H]3[C@H]4C[C@@H](F)C5=CC(=O)C=C[C@]5(C)[C@@]4(F)[C@@H](O)C[C@]3(C)[C@]2(C(=O)CO)O1`, the Potency entry in [1], in test [2], in test [3], in test [4], in [5] and in test [6] was “inactive” in each case. The Potency entry in [17], in test [13] and in [14] was “inactive” throughout. In addition, in test [16], the compound was called inactive.

In the case of `O=C(C=Cc1cccnc1)NCCCCC1CCN(C(=O)c2ccccc2)CC1`, the Potency entry in test [1], in [2], in test [7], in test [8], in test [12] and in test [14] was “inactive” each time. The Potency in test [3] was 4.2 nM (active); in test [4], 4.2 nM (active); in [5], 7.4 nM (active); in test [6] it was 4.2 nM (active); in [10], 2.1 nM (active); in test [13], 0.0166 µM (active). The IC50 (viability decrease) result in test [11] was “inactive”.

With `O=C(O)Cn1nnc(-c2cc(N3CCC(Oc4cc(F)ccc4Br)CC3)no2)n1`, the Potency entry in [1], in test [2], in test [3], in test [4] and in test [5] was “inactive” in each case.

As to `O=C(C=Cc1cccc(S(=O)(=O)Nc2ccccc2)c1)NO`, the Potency entry in test [1] and in test [2] was “inactive” in each case. For the same compound, the Potency was 2150 nM (active) in [3]; 2700 nM (active) in [4]; 1520 nM (active) in test [5]; 1910 nM (active) in test [6]; 20900 nM (active) in test [8]; 10.8 µM (active) in [13]. For the same compound, in [11], the IC50 (viability decrease) is 4690 nM (active).

On to `Cc1ccc(-c2ncn(-c3ccc(Nc4nccc(-c5cccc(N6CCOCC6)c5)n4)cc3)n2)cn1`, for which the Potency result in [1] and in test [2] was “inactive” throughout. Also, the Potency was 74.3 nM (active) in test [3]; 118 nM (active) in [4]; 93.5 nM (active) in test [5]; 52.6 nM (active) in [6]; 59 nM (active) in [8]; 59 nM (active) in test [10]. In addition, the results for the Potency in test [12], in [13] and in test [14] were 74.3 nM (active), 1.05 µM (active) and 3720 nM (active), respectively. The IC50 (viability decrease) in [11] is 74.3 nM (active).

Consider `CS(=O)(=O)N1CCN(Cc2cc3nc(-c4cccc5[nH]ncc45)nc(N4CCOCC4)c3s2)CC1`, for which the Potency entry in test [1] and in [2] was “inactive” in each case. Moreover, the Potency was 1180 nM (active) in [3]; 5900 nM (active) in [4]; 1660 nM (active) in test [5]; 418 nM (active) in test [6]; 296 nM (active) in [8]; 590 nM (active) in [12]. Moreover, the Potency is 2.91 µM (active) in test [13] and 4690 nM (active) in test [14]. Moreover, the IC50 (viability decrease) in test [11] is 372 nM (active).

As for `CC(C)(O)CCc1ccc(OCc2cc(-c3cccc(OC(F)F)c3)c3ncccc3c2)cc1`, the Potency entry in [1], in [2], in [3], in test [4], in [5] and in [6] was “inactive” in each case. The Potency result in test [8] is “inactive”.

Regarding `CCCCCN(CCC12CC3CC(CC(C3)C1)C2)C(=O)NCCCc1ccncc1`, the Potency result in test [1], in test [2], in test [8], in test [10] and in test [14] was “inactive” each time. In addition, the Potency in [3] was 16600 nM (active); in test [4], 18700 nM (active); in [5], 18700 nM (active); in [6], 14800 nM (active); in test [13], 16.4 µM (active).

As for `COc1cc2c(Oc3ccc(-c4cnc(Nc5ccc(F)cc5)n(C)c4=O)cc3F)ccnc2cc1OCCCN1CCOCC1`, the Potency entry in test [1] and in test [2] was “inactive” throughout. Moreover, the Potency in test [3] was 20900 nM (active); in test [4], 20900 nM (active); in test [5] it was 18700 nM (active); in test [6] it was 11800 nM (active); in test [8] it was 5900 nM (active); in test [9] it was 11800 nM (active). The Potency in test [13] is 13.2 µM (active). For the same compound, in [11], the IC50 (viability decrease) is 3720 nM (active).
